# According to the OligoGym collection:
# Target: ARL4D
# Experiment: pooled miR-30 sensor sort-seq; sequence = guide strand
# Details: shRNA
# Also: reference of the scale not given here.
row,Sequence,sensor-assay potency score (higher = more potent)
1,ACACTCTGGACAAACTCCTTGA,-0.682
2,AACTCCTTGAACTTGAGGCGGT,-0.138
3,TTCTCGGTGTTGAAGCCTTTGG,-1.06
4,TTGTTGGCCAGCACCAGCACTG,-0.806
5,AGACCGTCCACAGCGCTGCAGC,-1.79
6,TTGCACATGAGTGAGAGTGGCG,-0.774
7,TATAAGAGCGCCACAGTGGTCG,-0.158
8,ACAAACACTAGACCGTCTGTCC,-0.415
9,TGGACAAACTCCTTGAACTTGA,-0.891
10,TAGACCGTCTGTCCGGCGGGTA,-1.34
11,TTGGAAGGTGATGCCACGCGAT,-0.67
12,TACGTCTCCACAGTCCTGCAGC,-0.421
13,ATTCGGTGCAACTCCACCTTGG,-0.512
14,AAACTCCTTGAACTTGAGGCGG,-0.934
15,TCCTCTTGAGGATCATCTCATA,-1.96

# Target: ARL8B
# Experiment: as above
# Details: shRNA
row,Sequence,sensor-assay potency score (higher = more potent)
1,TTTATCTAGAAGATTATGTAGC,0.313
2,TTTCACGATCTGCAGCATCTAT,-0.778
3,TGTGATATCTATATTATCCTTT,0.458
4,TTGAATAGCAGCAAATTTCTCT,0.213
5,TATCTTCACTGAATTGACCTGA,0.755
6,TAATTCTAGGATTATAGCCAAG,-1.33
7,TAAACAATAGCATTGACTCCTC,-0.391
8,TTTCCAAGCACTAGCACTGGAA,-1.03
9,TATCATGTAAACAATAGCATTG,-1.05
10,TTTCTCTATCCTGAATAGCAGA,-1.1
11,TTTCGGGAAGCTTCTATCTTTT,-1.11
12,TTACCTTTAGTTACCTTCCTCA,0.244

# Target: ARPC1A
# Experiment: as above
# Details: shRNA
row,Sequence,sensor-assay potency score (higher = more potent)
1,AAATTTGCGACAATCTTGCTTG,-0.036
2,TCTGAGACAAATGACACACTTA,0.156
3,ATTTGAAGTCACATGATCCTGC,0.383
4,TATAGATGTGCACTTCGTGATT,-0.958
5,TTTTGGAATATCTAACTTGGAG,-0.944
6,TATTCAAACAAAACCACACGGC,-0.11
7,TTGGCTTCCAAACACCATCTTT,-0.586
8,TTGAGTGATGCTATTCTGGTGC,0.522
9,TGAAGTCACATGATCCTGCTGC,0.622
10,TTTAATGTGCTTGCTCACCCAC,-0.282
11,TAACAAACAGAAATGAGTCGTG,0.708
12,TTTGGAATATCTAACTTGGAGA,-0.835
